Screening results (PubChem)
Rows were chosen to be rich in hits. Some 2.9% of all compounds tested hit in one or more screens of this group.
FadD28 FP inh = inhibitors of FadD28 bisubstrate probe binding, primary screen, biochemical, fluorescence polarization, single point | Mycobacterium tuberculosis FadD28 fatty-acid-AMP ligase | inhibition, % at 12.5 µM | 360,000 tested, 0.22% active; in the data active = inhibition above about 8.5%, passing the limit was not always enough
Mtb hypoxia rep = PubChem AID 1159583; 300,000 tested, 0.1% active; M. tuberculosis hypoxia-regulated fluorescent reporter, fluorescence; fluorescence inhibition, % (test concentration not listed); in the data active = fluorescence inhibition mostly above about 23%, no sharp cut-off; inactive = mostly below about 17%
FBA Mtb inh = Mtb FBA enzyme inhibitors, primary screen, biochemical, fluorescence, strain H37Rv. Fructose-bisphosphate aldolase (Mycobacterium tuberculosis (strain ATCC 25618 / H37Rv)), …. purified M. tuberculosis FBA, fluorescence read-out. inhibition, % at 1 µM. 360,000 tested, 2.3% active. AID 588726, 2011;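 note: 0% = vehicle and 100% = reference inhibitor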
Target sequence (P9WQA3 whole entry, looked up): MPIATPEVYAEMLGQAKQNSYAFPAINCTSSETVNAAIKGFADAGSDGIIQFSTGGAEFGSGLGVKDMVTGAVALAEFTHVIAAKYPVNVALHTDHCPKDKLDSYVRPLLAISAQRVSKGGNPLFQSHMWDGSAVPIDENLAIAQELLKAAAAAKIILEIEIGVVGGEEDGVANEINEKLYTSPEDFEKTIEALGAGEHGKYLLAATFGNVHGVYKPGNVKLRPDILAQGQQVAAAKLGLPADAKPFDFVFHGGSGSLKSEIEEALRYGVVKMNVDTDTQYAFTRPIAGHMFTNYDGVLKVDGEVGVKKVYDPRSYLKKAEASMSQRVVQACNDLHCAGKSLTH
GDH-TPI counter-1 = GDH-TPI coupling enzyme inhibitors, primary screen, artefact control for M. tuberculosis FBA inhibitor project, biochemical, absorbance, full deck; GDH-TPI coupled enzyme counterscreen, NADH absorbance; inhibition, % at 4.8 µM; 360,000 tested, 1.2% active; AID 588335, 2011; in the data active = inhibition above about 30%;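 note: 0% = DMSO wells and 100% = wells lacking the enzyme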
Mtb BioA inh = M. tuberculosis BioA enzyme inhibitors, primary screen, biochemical, plate reader, single point, HTS; purified M. tuberculosis BioA enzyme; AID 602481, 2012; 360,000 tested, 0.096% active; inhibition, % at 9.99 µM; in the data active = inhibition above about 40%
Mtb FBA inh conf = M. tuberculosis aldolase blockers, biochemical, fluorescence, strain H37Rv, confirmation. shares compounds with FBA Mtb inh. purified M. tuberculosis FBA, fluorescence read-out. inhibition, % at 1 µM. 5,600 tested, 78% active;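 note: 0% = vehicle wells and 100% = reference inhibitor wells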
GDH-TPI counter-2 = GDH-TPI coupling enzyme inhibitors, artefact control for M. tuberculosis FBA inhibitor project, biochemical, fluorescence, high throughput; shares compounds with FBA Mtb inh; GDH-TPI coupled enzyme counterscreen; inhibition, % at 1 µM; 5,600 tested, 81% active; AID 652141, 2013; in the data active = inhibition above about 10%
The depositor's hits bear a star; . = not tested or not shown; + = active, no number. Cut-off read from the data, not from the text of the source, unless noted: active = inhibition above about 27%; inactive = the rest.

SMILES	FadD28 FP inh	Mtb hypoxia rep	FBA Mtb inh	GDH-TPI counter-1	Mtb BioA inh	Mtb FBA inh conf	GDH-TPI counter-2
CCOc1ccc(NC(=O)C(=O)NCCCn2ccnc2)cc1	-1	-9	44*	3	-2	197*	164*
CCOc1ccc2[nH]c(C(=O)N/N=C/c3ccccc3OC)cc2c1	-2	.	6	22	-1	.	.
CC1=CC(=O)C(C(C)C)=C/C1=N\OC(=O)c1cccc2nc(C)oc12	-3	.	32*	9	-2	69*	59*
C[C@@H]1CN([C@H](C)CO)C(=O)c2cccc(NC(=O)C3CC3)c2O[C@H]1CN(C)CC1CC1	.	.	.	.	3	.	.
COC(=O)c1sc2ccccc2c1C(=O)OC	0	-6	-1	9	-2	.	.
Fc1ccc(-c2ccc(C=Nn3cnnc3)o2)cc1Cl	.	4	.	.	.	.	.
O=C(O)c1cnc2ccccc2n1	-1	-3	33*	5	-5	62*	43*
CCc1nc(NCC2CCCO2)c(C#N)c2c1COC(C)(C)C2 (stereo not drawn)	-3	5	71*	9	-1	140*	105*
CN(C)c1ccc(-c2ccnc3c2CC(C)(C(=O)NCCc2ccccc2)O3)cc1 (stereo not drawn)	-2	.	47*	15	-1	109*	73*
Cc1cccn2c(=O)c3cc(C(=O)NCc4ccc(F)cc4)c(=N)n(CCCN4CCOCC4)c3nc12	-1	14	80*	9	.	81*	82*
CCOc1cccc(-c2cnc3cccnn23)c1	-4	.	73*	16	2	-3	-6
O=C(Nc1ccccc1)[C@@H]1[C@@H](CO)[C@@H]2Cn3c(cccc3=O)[C@H]1N2C(=O)c1ccc(F)cc1	.	.	.	.	0	.	.
CN(C)C=Nc1ccc2nc3c(cc2c1)[nH]c1ccccc13	0	20	51*	18	.	172*	144*
CCCn1c(=N)c(C#N)cc2c(=O)n3cccc(C)c3nc21	.	-9	.	.	.	.	.
CN(C(=O)C1CCCO1)c1nnc(-c2ccccn2)s1 (stereo not drawn)	0	.	68*	10	-4	160*	146*
COc1cccc2cc(-c3ccnc(N)n3)oc12	-1	.	3	18	-1	.	.
CC1CCCC(C)N1C(=O)COc1ccc(C(=O)N/N=C/c2ccc(C(=O)O)cc2)cc1 (stereo not drawn)	3	.	60*	-1	-1	120*	97*
CC(CC(=O)Nc1cccc(C(F)(F)F)c1)=NNC(=O)C(=O)NCC(C)C	.	-2	.	.	.	.	.
NC(=O)C1CCCN(C(=O)Nc2cccc3ccccc23)C1 (stereo not drawn)	0	.	40*	-3	-1	60*	46*
O=C(NC1CCCC1)[C@H]1[C@H](CO)[C@H]2Cn3c(ccc(C4=CCCC4)c3=O)[C@@H]1N2CC1CC1	.	.	.	.	0	.	.
Cc1cc(C)c2c(N)c3ccccc3nc2n1	-1	2	70*	-2	1	181*	143*
O=C(NC1CCC(O)CC1)c1cc(-c2ccco2)nc2ccccc12 (stereo not drawn)	0	-6	62*	3	.	53*	38*
Cn1c(=O)n(C)c2cc(C=N/N=C3/NC(=O)C(CC(=O)O)S3)ccc21 (stereo not drawn)	.	6	.	.	.	.	.
C[C@H]1CN([C@@H](C)CO)C(=O)c2cc(N(C)C)ccc2O[C@H]1CN(C)C	.	.	.	.	1	.	.
CCN(CC)C(=O)CSC1=Nc2ccccc2C2=NC(c3ccccc3)C(=O)N12 (stereo not drawn)	0	2	18	9	-5	.	.
